PINK1 expr mod: A Quantitative High throughput Screen to Identify Chemical Modulators of PINK1 Expression | 410,000 tested, 0.2% active | PINK1 immunofluorescence, high-content cytometry, 24 h | Potency, µM (top dose mostly 76.6 µM), inactives show at the top dose activation (PINK1 increase), usual class: activators | AID 624263, 2012; active means well fitted activation curve with a large enough effect; inconclusive means small, poorly fitted or top-dose-only effect; cell line not stated here; further: % of control where 0% means no effect; nearly all actives have a fitted effect of over 65% in size
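PINK1 protein, normally rapidly degraded, was detected by immunofluorescence after 24 hour compound treatment of a stable cell line. Titration data (5 concentrations) came from laser-scanning cytometry, with CCCP-treated wells as controls.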
ClpP mod: qHTS Assay for Activators of ClpP; ATP-dependent Clp protease proteolytic subunit (Bacillus subtilis (strain 168)), P80244; purified B. subtilis ClpP, FRET peptide cleavage, 20 min; Potency, µM (doses to about 57.5 µM), inactives show top-dose activity change, negative = active; 340,000 tested, 1.9% active; active means well fitted falling curve with a large enough effect; inconclusive means small, poorly fitted or top-dose-only effect; inactive means no such curve, though single readings can be large or run the other way; further: the source files actives as falling curves though it sought activators and does not explain the sign; nearly all actives have a fitted effect of over 65% in size
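FRET quenching reversal measured ClpP activation: 10 microg/mL B. subtilis ClpP at pH 8 with the FRET-FV decapeptide, read at 430 nm after 320 nm excitation. The 20-min minus 0-min signal was scaled between DMSO/no-enzyme wells and ADEP (5.8 microM final).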
Gal4-VP16 FLuc: VP16 counterscreen qHTS for inhibitors of ROR gamma transcriptional activity. 310,000 tested, 3.5% active. Drosophila S2 Gal4-VP16 UAS-luciferase, luminescence, 20 h. Potency, µM (titrated, usually from 53.6 µM), for inactives: at the top dose activity, negative = inhibition, usual class: inhibitors;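 further: Gal4-VP16 expression switched on by copper sulfate through the metallothionein promoter; on the % scale 0 is the no-effect control and ±100 the full control effect; nearly all actives have a fitted effect of over 50% in size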
Epigenetic reg: Quantitative High-Throughput Screen for Regulators of Epigenetic Control. murine LDR cells, GFP reporter derepression, 30 h. Potency, µM (highest dose often 53.9 µM), for inactives: top-dose GFP activation, hits mostly activators. 280,000 tested, 0.2% active. AID 1865, 2009; further: % of control where 0% means no effect; nearly all actives have a fitted effect of over 60% in size
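GFP-positive cell count by laser-scanning cytometry (objects 20–120 um) after 30 h, 37 C compound exposure of murine LDR cells; reporter is CMV-GFP integrated at a silenced locus, inducible by HDAC or DNMT inhibitors.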
RORg inh: qHTS for inhibitors of ROR gamma transcriptional activity | 310,000 tested, 5.4% active | Nuclear receptor ROR-gamma (Mus musculus), P51450 | AID 2551, 2010 | Potency, µM (titrated, usually from 53.6 µM), without a hit: top-dose activity change, negative = inhibition, most hits filed as inhibitors | Drosophila S2 Gal4-RORgamma UAS-luciferase reporter, 20 h; further: on the % scale 0 is the no-effect control and ±100 the full control effect; nearly all actives have a fitted effect of over 60% in size
Target sequence (P51450 whole entry, looked up, the tested form may be a part): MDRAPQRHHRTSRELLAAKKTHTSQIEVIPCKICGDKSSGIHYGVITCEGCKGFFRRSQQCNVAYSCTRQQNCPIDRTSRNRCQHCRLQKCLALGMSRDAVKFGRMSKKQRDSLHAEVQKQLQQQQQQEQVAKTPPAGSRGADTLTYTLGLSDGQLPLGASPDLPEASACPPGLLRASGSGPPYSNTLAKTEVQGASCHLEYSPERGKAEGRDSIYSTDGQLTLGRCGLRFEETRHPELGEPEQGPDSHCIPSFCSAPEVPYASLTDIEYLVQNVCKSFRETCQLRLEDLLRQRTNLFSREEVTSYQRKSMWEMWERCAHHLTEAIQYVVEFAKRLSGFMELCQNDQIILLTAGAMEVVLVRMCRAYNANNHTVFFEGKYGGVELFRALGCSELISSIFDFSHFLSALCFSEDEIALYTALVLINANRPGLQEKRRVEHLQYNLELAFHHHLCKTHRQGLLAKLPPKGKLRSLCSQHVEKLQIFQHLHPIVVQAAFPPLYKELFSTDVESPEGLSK
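A Gal4/UAS one-hybrid system in insect cells: metallothionein-promoter Gal4–ROR gamma fusion plus Photinus luciferase reporter. Copper sulfate 700 uM final, 20 hr ambient incubation, luminescent detection after 10 min with reagent.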
Sfp PPTase inh: qHTS Assay for Inhibitors of Bacillus subtilis Sfp phosphopantetheinyl transferase (PPTase); AID 1490, 2009; Potency, µM, inactives show largest response in the series, negative = inhibition, most hits filed as inhibitors; Biochemical Sfp PPTase activity, qHTS; 310,000 tested, 3.5% active;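 further: the enzyme is Sfp with the accession as filed and its product quenches rhodamine fluorescence; 0% = enzyme reaction without inhibitor and -100% = no enzyme wells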
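Buffer: 50 mM Hepes-Na pH 7.6, 10 mM MgCl2, 0.01% Nonidet P-40, 0.01% BSA. Enzyme 15 nM, pre-exposed to compound 15 min; substrates then added and fluorescence change tracked over 30 min.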
Starred values were filed as active, the others as inactive; ? = inconclusive; · = no result given; [ ] = another dose, or the depositor's remark. Rows were chosen to be rich in hits. Some 8.1% of all compounds tested hit in one or more screens of this group. Unless noted, the call rests on the fitted dose curve; in most records, active means well fitted curve in the direction sought with a large enough effect; inconclusive means small, poorly fitted or top-dose-only effect, or another doubt; inactive means no such curve, though single readings can be large; an effect the other way counts as inactive or inconclusive. Potency means the concentration at half of the fitted maximal effect.

SMILES	PINK1 expr mod	ClpP mod	Gal4-VP16 FLuc	Epigenetic reg	RORg inh	Sfp PPTase inh
CCSc1nc2c([nH]c3ccccc32)c(=O)n1-c1ccc(F)cc1	1.0%	-8.6%	·	0.3%	·	·
O=C(Nc1cccc(Cl)c1Cl)c1ccc2c(c1)N(Cc1cccc(Cl)c1)C(=O)c1ccccc1S2(=O)=O	1.9%	-11.0%	·	-2.9%	·	·
Cc1ccc(C(=O)c2oc3ccccc3c2NC(=O)COc2ccccc2C)cc1	1.4%	-7.6%	·	-1.0%	·	·
Cc1cc(C)n(C(=O)Cc2cn3ccsc3n2)n1	-0.7%	-0.9%	4.0%	-2.1%	-3.2%	89.1µM*
Cc1cccc(OCC(=O)NCc2ccc3c(c2)CCN3C(=O)c2ccc(Cl)cc2)c1	1.5%	-19.5%	·	-1.3%	·	·
O=C1NN(c2ccccc2)C(=O)/C1=C/c1coc2ccccc2c1=O	16.8%	42.5%	12.7%	1.2%	41.3%	-6.3%
CN1CCc2c(sc3c2C(=O)NC(c2ccc(C(C)(C)C)cc2)N3)C1 (stereo unspecified)	4.1%	4.3%	·	7.6%	·	·
CCOC(=O)C1Nc2ccc(C)cc2C2C=CCC12 (stereo unspecified)	3.1%	-3.9%	·	·	·	·
O=C(O)c1cnn(-c2nc(-c3ccc(F)cc3)cs2)c1C(F)(F)F	0.7%	·	-1.1%	-4.3%	5.5%	25.6%
C#CCOn1c(-n2nc(C)cc2C)nc2ccccc2c1=O	1.7%	·	?	·	11.2µM*	5.4%
O=S(=O)(c1ccccc1)c1nc(-c2ccco2)oc1N1CCCCCC1	-0.1%	1.6%	19.8%	-0.8%	25.3%	63.1µM*
CC(C)c1ccc(NC(=O)Cn2nnc(C(=O)NCc3ccc(Cl)cc3)c2N)cc1	-1.8%	-3.7%	·	-0.2%	·	·
COc1cnc(-c2ccccn2)nc1Oc1ccccc1	1.3%	·	?	1.2%	11.2µM*	6.7%
COc1ccc(C)cc1Nc1n[n+](-c2ccccc2)c(-c2cc([N+](=O)[O-])cc(OC)c2O)s1	8.0%	0.4%	-2.6%	·	-5.0%	22.4µM*
Fc1c(F)c(F)c(/C=N/NC(=S)Nc2cccnc2)c(F)c1F	-2.1%	·	3.55µM*	18.5%	2.51µM*	2.1%
Oc1ccc(-c2csc(Nc3ncccn3)n2)cc1O	1.2%	·	?	6.8%	?	50.1µM*
CC(=O)c1cccc(NC(=S)NC(=O)Cc2ccccc2)c1	3.8%	·	5.01µM*	20.2%	1.41µM*	14.9%
Nc1nonc1-n1nnc(C(=O)N/N=C/c2ccccc2Cl)c1-c1ccc2c(c1)OCO2	-1.5%	?	-21.8%	·	18.6%	16.5%
Cc1cc(C)n(-c2nc(NCCCN(C)C)c3c4c(sc3n2)COC(C)(C)C4)n1	0.3%	-2.3%	0.7%	8.5%	?	?
O=C(O)CSc1cc(NS(=O)(=O)c2ccc(Cl)cc2)c2ccccc2c1O	-0.9%	·	?	·	-24.4%	10µM*
COc1ccc(C(=O)Nc2ccc(/C(C)=N/NC(=O)c3ccncc3)cc2)cc1	·	·	-3.4%	·	23.7%	50.1µM*
O=C(O)Cc1ccc(NC(=O)c2cnccn2)cc1	-2.0%	·	?	8.4%	11.2µM*	-12.7%
C=C(Cl)COc1ccc2c(C)cc(=O)oc2c1	-0.7%[38.3 µM]	10µM*	2.8%	-1.0%	-9.8%	-5.4%
CC(=O)c1cccc(NC(=O)c2sc(-n3nc(C)c(Cc4ccccc4)c3C)nc2C)c1	0.7%	?	·	-3.2%	·	·
O=C(Cn1cnc2nc3c(cc2c1=O)CCCC3)Nc1ccc(F)cc1Cl	0.9%	-3.2%	·	0.8%	·	·
COCc1cc(=O)n2[nH]c(-c3ccsc3-n3c(C)ccc3C)cc2n1	4.8%	-2.1%	-3.1%	2.0%	-15.7%	56.2µM*
COc1ccc(NC(=S)NCc2cccs2)cc1	1.3%	·	?	-1.1%	3.98µM*	24.4%
COc1cccc(C(=O)CC(=O)C(=O)Nc2ccc(C)cc2Cl)c1	10.6%	·	?	·	?	9.8%
CCN(CCN(C)Cl)/[N+]([O-])=N/Oc1ccc([N+](=O)[O-])cc1[N+](=O)[O-]	-1.3%	·	·	·	·	·
Cc1cc(C)n(-c2nc(NCCCN(C)C)c3c4c(sc3n2)CCCC4)n1	-1.1%	·	7.08µM*	-2.9%	3.98µM*	-10.2%

High-throughput results from PubChem BioAssay.
